Assay [1] can be described thus: qHTS assay to identify small molecule agonists of the estrogen receptor alpha (ER-alpha) signaling pathway in the presence of an antagonist - cell viability counter screen (AID 1259386).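 Also: cells exposed to compounds for 22 h at 37 °C before the viability read; nearly all actives have a fitted effect of over 30% in size.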 Also: potency is read from the fitted curve at half-maximal effect. Summed up:
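VM7Luc4E2, stripped-serum pre-culture 5 d; 24hr plating; +ICI-182,780 10.0nM final; cpds 15 conc, 22hr, 37C/5% CO2; CellTiter-Fluor added at 21hr, fluorescence 1hr later.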

Assay [2] addresses Progesterone receptor (Homo sapiens) (UniProt P06401). As to the kind of experiment: qHTS assay to identify small molecule agonists of the progesterone receptor (PR) signaling pathway (AID 1346784; calls by dose curve; also: nearly all actives have a fitted effect of over 30% in size). Put shortly: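 Agonist qHTS: compounds pinned onto 3,000 PR-UAS-bla HEK 293T cells per well in charcoal-stripped serum medium, 16hr at 37C, then beta-lactamase activity measured by LiveBLAzer FRET fluorescence after 2 hours at room temperature.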

For assay [3] the target is unchanged. Briefly: qHTS assay to identify small molecule antagonists of the progesterone receptor (PR) signaling pathway (AID 1346795; active = well fitted inhibition curve with a large enough effect in the signal ratio in the repeat runs, not every such curve was filed as active; the % refers to the signal ratio; also: potency is read from the fitted curve at half-maximal effect). Summed up: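 Antagonist mode with agonist R5020 at 1 nM final and 16 hr incubation at 37C. Reporter was beta-lactamase driven by UAS in HEK293T (PR-UAS-bla), 2% charcoal-stripped serum; signal from LiveBLAzer FRET substrate, 2 hr at room temperature.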
In general terms: Quantitative high-throughput screening tests each substance at several concentrations.

Assay [4] can be described thus: qHTS assay to identify small molecule antagonists of the progesterone receptor (PR) signaling pathway - cell viability counter screen (AID 1346798). Also: series mostly up to about 92 µM; nearly all actives have a fitted effect of over 50% in size. Put shortly:
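Cytotoxicity read as CellTiter-Glo luminescence (30 min, room temperature) in the same wells as the beta-lactamase readout. HEK293T PR-UAS-bla cells in charcoal-stripped 2% FBS received compound and R5020, then 16 h at 37C, 5% CO2.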

Assay [5] is described as follows: qHTS assay to identify small molecule antagonists of the TGF-beta/Smad signaling pathway - cell viability counter screen (AID 1346824). Also: nearly all actives have a fitted effect of over 50% in size. Put shortly: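 Cytotoxicity counter-screen run in the same wells as the beta-lactamase Smad reporter read: CellTiter-Glo luminescence after 30 min at room temperature. HEK 293T SBE-bla cells had 5 hr compound exposure at 37 C with TGF-beta1 (0.25 ng/mL stock).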

The nature of assay [6]: qHTS assay to identify small molecule agonists of the TGF-beta/Smad signaling pathway (AID 1346859; active = well fitted activation curve with a large enough effect in the signal ratio in the repeat runs, not every such curve was filed as active; the % refers to the signal ratio; also: series mostly up to about 77 µM). Put shortly:
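Fluorescence (ex 405 nm; em 460 and 530 nm) was read 2 h after LiveBLAzer FRET substrate at RT. The preceding compound treatment of overnight-plated SBE-bla HEK293T cells lasted 5 h at 37 C.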

Assay [7] has as its target Thyrotropin-releasing hormone receptor (Homo sapiens) (UniProt P34981). Briefly: qHTS assay to identify small molecule agonists of the thyrotropin-releasing hormone receptor (TRHR) signaling pathway (AID 1346891; calls by dose curve; also: series mostly up to about 58 µM). Put shortly:
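Agonist-mode intracellular calcium readout: kinetic fluorescence over 3 min at 1 s intervals after compound addition to TRHR-HEK293 cells (18 h seeded, 2 h dye-loaded at 37 C). Fifteen concentrations, triplicates.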

A short description of assay [8]: Human pregnane X receptor (PXR) small molecule agonists, qHTS cell viability counter screen (AID 1346977). Also: nearly all actives have a fitted effect of over 50% in size. Also: potency is read from the fitted curve at half-maximal effect. Put shortly:
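Same-well viability read: CellTiter-Fluor added after 23 hr compound exposure, fluorescence measured 1 hr later. Cells were PXR-Luc HepG2 seeded at 2,000/well in 5% charcoal-stripped FBS medium, rested 5 hr before dosing at 37 C.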

Assay [9] in a line: Caspase-3/7 induction in HepG2 cells by small molecules, qHTS assay (AID 1346978). Also: nearly all actives have a fitted effect of over 15% in size. Put shortly: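 Caspase-3/7 induction was measured by Caspase-Glo 3/7 luminescence (30 min, room temperature) after a 17 hr compound exposure of wild-type HepG2 cells seeded at 2,000 per well and pre-incubated 5 hr.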
A short description of assay [10]: Caspase-3/7 induction in CHO-K1 cells by small molecules, qHTS cell viability counter screen (AID 1346979). Also: nearly all actives have a fitted effect of over 35% in size. Also: potency is read from the fitted curve at half-maximal effect. Summed up:
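Cytotoxicity counter screen: CellTiter-Fluor added to compound-treated wild-type CHO-K1 cells at 16 h (37C, 5% CO2), fluorescence measured 1 h later; same wells as caspase-3/7 measurement.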

Assay [11] is described as follows: Caspase-3/7 induction in CHO-K1 cells by small molecules, qHTS assay (AID 1346980). Also: nearly all actives have a fitted effect of over 15% in size. Summed up: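 Luminescent Caspase-Glo 3/7 read (30min, room temperature) quantified apoptosis induction. Cells were wild-type CHO-K1, treated with compound for 17hr at 37 C and 5% CO2.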
Assay [12] in a line: Caspase-3/7 induction in HepG2 cells by small molecules, qHTS cell viability counter screen (AID 1346981). Also: nearly all actives have a fitted effect of over 30% in size. Also: potency is read from the fitted curve at half-maximal effect. Put shortly:
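HepG2, WT, 2,000 cells/well; 5 hr pre-incubation 37 C/5% CO2; compound pin-transferred from DMSO; 16 hr exposure; CellTiter-Fluor, 1 hr; fluorescence read.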

Assay [13] has as its target Nuclear receptor subfamily 1 group I member 2 (Homo sapiens) (UniProt O75469). As to the kind of experiment: Human pregnane X receptor (PXR) small molecule agonists, qHTS assay (AID 1346982). Also: nearly all actives have a fitted effect of over 35% in size. Also: potency is read from the fitted curve at half-maximal effect. Summed up:
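Luciferase signal from ONE-Glo (30 min, room temperature) measured activation of hPXR-driven CYP3A4 reporter expression in PXR-Luc HepG2 cells treated with compounds for 24 hr at 37 C.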

Assay [14] addresses Acetylcholinesterase (Homo sapiens) (UniProt P22303). Briefly: Acetylcholinesterase (AChE) small molecule antagonists: colormetric cell-based qHTS assay (AID 1347395; calls by dose curve; also: nearly all actives have a fitted effect of over 30% in size). Summed up:
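Colorimetric readout: DTNB quantifies thiocholine from acetylthiocholine hydrolysed by endogenous AChE of SH-SY5Y cells (2,000/well, plated overnight). Compound pretreatment 30 min, substrate incubation 90 min, both 37 C.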

Assay [15] is described as follows: qHTS assay to identify small molecule agonists of the TGF-beta/Smad signaling pathway - cell viability counter screen (AID 1346829). Also: top concentration of the series differs between compounds; nearly all actives have a fitted effect of over 45% in size. Summed up: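 Luminescence from CellTiter-Glo, read after a 30 min room-temperature incubation, gives cell viability of SBE-bla HEK 293T cells treated 5 hr with compounds at 37 C.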
A short description of assay [16]: qHTS assay to identify small molecule agonists of the progesterone receptor (PR) signaling pathway - cell viability counter screen (AID 1346799; calls by dose curve; also: nearly all actives have a fitted effect of over 45% in size). Summed up:
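Cytotoxicity measured by CellTiter-Glo luminescence (30 min, RT) in the same wells as the PR beta-lactamase agonist read. Those HEK293T cells had 16 h compound treatment at 37 C in 2% charcoal-stripped FBS medium.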

Assay [17] concerns the target Thyrotropin-releasing hormone receptor (Homo sapiens) (UniProt P34981). Briefly: qHTS assay to identify small molecule antagonists of the thyrotropin-releasing hormone receptor (TRHR) signaling pathway (AID 1346877; active = well fitted inhibition curve with a large enough effect in the repeat runs, not every such curve was filed as active; also: series mostly up to about 51 µM). Summed up: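 Intracellular calcium fluorescence, read kinetically every second over 3 min, reports TRH-evoked signalling in HEK293 cells carrying TRHR. Test compounds were added 5 min ahead of a 1 nM TRH challenge.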

A number with no mark means an inactive call. Inconclusive results are not listed. Active and inactive are the calls of the source. Unless noted, calls follow the shape of the dose curve; as a rule, active = well fitted curve in the direction sought with a large enough effect in the repeat runs; inconclusive = weak or mixed curves; inactive = no such curve, though single readings can be large; an effect the other way counts as inactive or inconclusive.

Acetylcholinesterase (Homo sapiens), sequence (P22303 whole entry, looked up): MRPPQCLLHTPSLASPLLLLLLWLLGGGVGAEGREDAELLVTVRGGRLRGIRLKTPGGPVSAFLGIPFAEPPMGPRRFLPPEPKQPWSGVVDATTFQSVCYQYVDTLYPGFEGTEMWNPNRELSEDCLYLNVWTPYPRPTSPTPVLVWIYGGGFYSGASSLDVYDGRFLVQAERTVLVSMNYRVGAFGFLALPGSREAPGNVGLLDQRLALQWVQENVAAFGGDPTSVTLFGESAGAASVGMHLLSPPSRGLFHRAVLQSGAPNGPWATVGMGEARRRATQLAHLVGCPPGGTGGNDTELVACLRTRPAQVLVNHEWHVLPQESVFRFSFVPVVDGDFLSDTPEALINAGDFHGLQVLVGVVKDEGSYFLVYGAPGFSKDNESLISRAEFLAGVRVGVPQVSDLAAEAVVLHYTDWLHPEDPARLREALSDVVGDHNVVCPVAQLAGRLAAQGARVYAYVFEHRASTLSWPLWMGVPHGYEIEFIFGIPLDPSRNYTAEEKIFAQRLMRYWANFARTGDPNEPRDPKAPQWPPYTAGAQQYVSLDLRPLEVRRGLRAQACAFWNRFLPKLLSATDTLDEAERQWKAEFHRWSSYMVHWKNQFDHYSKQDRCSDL
Progesterone receptor (Homo sapiens), sequence (P06401 whole entry, looked up): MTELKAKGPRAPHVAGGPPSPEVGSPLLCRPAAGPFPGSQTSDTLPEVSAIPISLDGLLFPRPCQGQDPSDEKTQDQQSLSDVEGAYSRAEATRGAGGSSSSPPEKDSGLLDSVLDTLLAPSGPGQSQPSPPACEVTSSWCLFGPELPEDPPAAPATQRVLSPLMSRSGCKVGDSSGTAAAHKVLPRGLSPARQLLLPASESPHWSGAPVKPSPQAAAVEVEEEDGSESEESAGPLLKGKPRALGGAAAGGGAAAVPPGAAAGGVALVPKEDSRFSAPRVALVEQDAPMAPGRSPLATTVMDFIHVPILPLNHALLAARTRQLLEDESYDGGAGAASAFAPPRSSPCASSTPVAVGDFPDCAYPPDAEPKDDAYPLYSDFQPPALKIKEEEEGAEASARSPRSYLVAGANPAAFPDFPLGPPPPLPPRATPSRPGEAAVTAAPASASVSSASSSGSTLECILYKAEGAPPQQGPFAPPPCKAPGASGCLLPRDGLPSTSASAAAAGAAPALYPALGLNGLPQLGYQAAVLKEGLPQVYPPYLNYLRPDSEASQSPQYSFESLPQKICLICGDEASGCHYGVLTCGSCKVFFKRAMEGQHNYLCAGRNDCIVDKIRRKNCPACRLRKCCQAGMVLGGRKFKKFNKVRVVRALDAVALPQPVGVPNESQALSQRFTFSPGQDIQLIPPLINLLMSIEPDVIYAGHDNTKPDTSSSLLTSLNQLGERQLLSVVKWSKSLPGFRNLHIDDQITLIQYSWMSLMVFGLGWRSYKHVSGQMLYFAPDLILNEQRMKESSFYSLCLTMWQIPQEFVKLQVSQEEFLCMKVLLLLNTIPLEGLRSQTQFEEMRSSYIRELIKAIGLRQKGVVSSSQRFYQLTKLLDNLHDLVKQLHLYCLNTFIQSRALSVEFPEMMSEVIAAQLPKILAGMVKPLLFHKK
Thyrotropin-releasing hormone receptor (Homo sapiens), sequence (P34981 whole entry, looked up): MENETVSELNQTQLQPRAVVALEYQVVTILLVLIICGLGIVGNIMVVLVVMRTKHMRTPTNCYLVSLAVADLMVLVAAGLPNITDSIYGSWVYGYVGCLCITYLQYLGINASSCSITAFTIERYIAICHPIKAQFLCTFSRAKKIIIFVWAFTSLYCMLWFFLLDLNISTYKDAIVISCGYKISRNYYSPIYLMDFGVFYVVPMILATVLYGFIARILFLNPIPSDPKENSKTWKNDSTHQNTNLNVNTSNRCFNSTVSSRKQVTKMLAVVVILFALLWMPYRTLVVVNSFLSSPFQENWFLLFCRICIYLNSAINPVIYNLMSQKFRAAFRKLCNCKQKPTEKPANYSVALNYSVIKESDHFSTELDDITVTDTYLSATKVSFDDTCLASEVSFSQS
Nuclear receptor subfamily 1 group I member 2 (Homo sapiens), sequence (O75469 whole entry, looked up): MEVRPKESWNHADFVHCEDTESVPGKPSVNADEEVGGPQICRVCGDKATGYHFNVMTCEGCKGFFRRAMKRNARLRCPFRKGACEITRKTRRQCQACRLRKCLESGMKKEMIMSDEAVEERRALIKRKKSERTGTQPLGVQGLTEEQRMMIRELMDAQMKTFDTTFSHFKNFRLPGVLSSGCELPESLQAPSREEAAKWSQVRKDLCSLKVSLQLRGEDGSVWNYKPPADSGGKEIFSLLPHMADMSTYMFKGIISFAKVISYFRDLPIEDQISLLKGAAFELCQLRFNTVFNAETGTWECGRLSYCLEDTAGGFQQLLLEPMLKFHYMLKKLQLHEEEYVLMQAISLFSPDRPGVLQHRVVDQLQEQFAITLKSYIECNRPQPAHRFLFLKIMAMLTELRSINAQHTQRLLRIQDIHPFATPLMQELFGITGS

With `COC(=O)c1ccccc1S(=O)(=O)NC(=O)Nc1nc(C)nc(OC)n1`, the Potency result in assay [1], in [2], in assay [3], in assay [4], in assay [5] and in assay [7] was “inactive” in each case. Further, the Potency result in assay [8], in assay [9], in assay [10], in assay [11], in assay [12] and in assay [13] was “inactive” in each case. In addition, in [14], the Potency result is “inactive”. Besides, the outcome in assay [6] was inactive.

For the compound `COC(=O)N(OC)c1ccccc1COc1ccn(-c2ccc(Cl)cc2)n1`, the Potency in assay [1] is 0.864 µM (active); in assay [3], 4.86 µM (active); in assay [8], 5.45 µM (active); in [10] it was 0.0433 µM (active); in assay [12], 54.5 µM (active); in assay [13] it was 68.6 µM (active). The Potency entry in assay [2], in assay [5], in assay [15], in assay [7], in assay [9] and in [11] was “inactive” in each case. Besides, in assay [14], the Potency entry was “inactive”.

Regarding `COC(=O)C(C)N(C(=O)c1ccco1)c1c(C)cccc1C` (stereo unspecified), the Potency entry in assay [1], in assay [2], in assay [4], in assay [16], in assay [5] and in assay [15] was “inactive” each time. The Potency entry in [8], in assay [9], in assay [10], in assay [11], in assay [12] and in [14] was “inactive” in each case. Moreover, the outcome in assay [6] was inactive. Also, in assay [13], the Potency was 10.9 µM (active).

Consider `CCCCN(CCCC)C(=S)S`, for which the Potency entry in assay [1], in assay [2], in assay [3], in [4], in assay [16] and in assay [5] was “inactive” each time. For the same compound, the Potency result in assay [8], in assay [9], in [10], in [11], in assay [12] and in assay [14] was “inactive” in each case. Besides, the compound was classed as inactive in assay [6]. Further, the Potency in assay [13] was 24.3 µM (active).

For `O=Cc1ccccc1`, the Potency entry in [1], in [2], in [3], in assay [4], in assay [5] and in assay [7] was “inactive” throughout. Also, the Potency entry in [8], in assay [9], in [10], in [11], in assay [12] and in assay [13] was “inactive” throughout. The Potency entry in assay [14] was “inactive”. Moreover, the compound was called inactive in [6].

On to `CCC(C)Nc1c([N+](=O)[O-])cc(C(C)(C)C)cc1[N+](=O)[O-]` (stereo unspecified), for which the Potency result in [1], in assay [2], in [4], in [16], in assay [5] and in assay [17] was “inactive” each time. The Potency result in assay [7], in assay [8], in assay [9], in assay [11], in [12] and in assay [14] was “inactive” in each case. In [6], the call was inactive. Besides, the Potency in assay [13] is 24.3 µM (active).

Turning to `S=C=Nc1ccccc1`, the Potency result in assay [1], in assay [2], in assay [3], in assay [4], in assay [16] and in [5] was “inactive” in each case. The Potency result in assay [17], in [7], in assay [8], in assay [9], in assay [10] and in assay [11] was “inactive” throughout. In addition, the Potency entry in [12] and in [14] was “inactive” throughout. The Potency in [13] is 63.1 µM (active).

With `COc1nc(C)nc(NC(=O)NS(=O)(=O)c2ccccc2Cl)n1`, the Potency entry in assay [1], in [2], in assay [4], in assay [16], in [5] and in assay [15] was “inactive” each time. The Potency entry in assay [17], in assay [7], in assay [8], in assay [9], in assay [10] and in assay [11] was “inactive” in each case. Also, the Potency entry in assay [12], in [13] and in [14] was “inactive” in each case.

Regarding `CN/C(=N\[N+](=O)[O-])NCc1cnc(Cl)s1`, the Potency result in [1], in assay [2], in [3], in assay [4], in assay [16] and in assay [5] was “inactive” in each case. Further, the Potency result in assay [8], in assay [9], in [10], in [11], in assay [12] and in assay [13] was “inactive” in each case. The Potency result in [14] is “inactive”.

The values above are taken from PubChem BioAssay (Tox21).
